Source: PubChem (National Center for Advancing Translational Sciences (NCATS))
ATXN2 expr inh: reduces ATXN2 reporter expression in HEK-293 cells | HEK-293 ATXN2-luciferase reporter, luminescence, 24 h | AID 1745845 | hit rate 0.72% among 360,000 | Potency, µM (doses to about 57 µM), hits mostly inhibitors; also: nearly all actives have a fitted effect of over 55% in size
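qHTS (up to 57 uM final) was run with 24 h compound exposure of reporter cells at 37 °C. Each well was multiplexed: SteadyGlo luminescence measured ATXN2-luciferase expression after a fluorogenic Gly-Phe-AFC viability readout (25 uM final).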
Apoferritin bind: candidate novel general anesthetic via apoferritin binding. P02791. AID 485281. Potency, µM (highest dose often 77.5 µM), hits mostly inhibitors. apoferritin/1-aminoanthracene competitive binding, fluorescence. hit rate 0.074% among 350,000; also: nearly all actives have a fitted effect of over 20% in size
Target sequence (P02791 2-175 limits assumed): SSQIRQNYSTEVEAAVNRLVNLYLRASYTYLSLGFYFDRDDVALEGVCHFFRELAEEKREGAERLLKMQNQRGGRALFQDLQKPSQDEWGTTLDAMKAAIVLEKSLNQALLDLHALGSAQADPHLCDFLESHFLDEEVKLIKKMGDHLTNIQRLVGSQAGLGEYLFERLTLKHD
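Apoferritin-based anesthetic binding model; compound displacement of fluorescent 1-AMA measured as endpoint fluorescence after 10 minutes at room temperature, scaled to free-ligand and complex controls.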
S2 tox: viability counter-screen for ATXN expression inhibitors. S2 cells (HEK-293 line with an ATXN2-luciferase reporter) viability, CellTiter-Fluor protease fluorescence, 24 h. Potency, µM (titrated, usually from 56.7 µM), usual class: cytotoxic. hit rate 0.49% among 400,000; also: nearly all actives have a fitted effect of over 40% in size
TGFb SMAD3 inh: inhibitors of TGF-b signaling | Potency, µM (doses to about 46.1 µM), actives largely listed as inhibitors | hit rate 1.2% among 410,000 | HepG2 CAGA-GFP TGF-b/SMAD3 reporter, GFP fluorescence, 18 h; TGF-beta stimulated, 500 pg/mL final | AID 588855; also: nearly all actives have a fitted effect of over 65% in size
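HEPG2 CAGA-GFP reporter cells (1000/well, DMEM with 1% FBS) received compounds, then recombinant TGF-beta at 500 pg/mL final for 18 hours at 37 degrees C. Per-cell GFP summed per well was normalised to unstimulated and stimulated DMSO controls before curve fitting.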
HepG2 viability: kills HepG2 cells in TGF-b inhibitor counter-screen; HepG2 CAGA-GFP viability, ATP luminescence, 18 h; Potency, µM (series often up to 46.1 µM), hits mostly cytotoxic; hit rate 0.76% among 410,000
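HepG2 CAGA-GFP cells (1000/well, DMEM with 1% FBS) received compound, then TGF-beta at 500 pg/mL final, and were incubated 18 hours at 37 degrees C. Viability was read by CellTiter-Glo luminescence. Media-only wells were set as complete cell-killing and DMSO as no toxicity.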
A number is an active result; 0 = inactive; ? = inconclusive; - = no result given; ! = repeats disagree. In the library only some 2.4% were active in any assay of this set; here they are far more common. Calls follow the shape of the dose curve; as a rule, active = well fitted curve in the direction sought with a large enough effect; inconclusive = small, poorly fitted or top-dose-only effect, or another doubt; inactive = no such curve, though single readings can be large; an effect the other way counts as inactive or inconclusive.

SMILES | ATXN2 expr inh | Apoferritin bind | S2 tox | TGFb SMAD3 inh | HepG2 viability
COc1ccc2c3c1O[C@H]1[C@@H](O)C=C[C@H]4[C@@H](C2)N(C)CC[C@@]341 | ? | - | 14µM | - | -
Cc1oc(-c2ccc(Cl)cc2)nc1CN1CCC(C(=O)NCCCN2CCN(c3cccc(Cl)c3)CC2)CC1 | - | 0 | - | 16µM | 0
Cc1c(Cl)ccc2sc(N3CCN(C(=O)CCS(=O)(=O)c4ccc(F)cc4)CC3)nc12 | 0 | 0 | 0 | 8.9µM | 0
Cc1c(NS(=O)(=O)c2ccccc2)ccc([N+](=O)[O-])c1Cl | ? | - | ? | 11µM | 0
CN(C)C(=O)C(CCN1CCC(O)(c2ccc(Cl)cc2)CC1)(c1ccccc1)c1ccccc1 | 27µM! | 0 | ? | 0 | 0
COC(=O)C1=C(c2cccc(OCc3ccccc3)c2)C[C@@H]2CC[C@H]1N2C(=O)NC1CCN(Cc2ccccc2)CC1 | ? | - | - | ? | 13µM
CCC1(c2cnc[nH]2)Cc2ccccc2C1 | 0 | - | 0 | - | -
CN(C)C(=S)SSC(=S)N(C)C | ? | 0 | 22µM | 0 | 0.1µM
CNCCCc1ccccc1 | 0 | 0 | 0 | 0 | 0
Ic1ccccc1CN[C@@H]1C2CCN(CC2)[C@@H]1C(c1ccccc1)c1ccccc1 | ? | - | 22µM | ? | 11µM
Cc1nc2ccccc2c(=O)n1-c1ccccc1Cl | 0 | - | ? | - | -
OCCN1CCN(CCCN2c3ccccc3Sc3ccc(C(F)(F)F)cc32)CC1 | 28µM! | 0 | ? | ? | 0
CN(C)[C@@H]1C(=O)C(C(N)=O)=C(O)[C@]2(O)C(=O)C3=C(O)c4c(O)cccc4[C@@](C)(O)[C@H]3[C@H](O)[C@@H]12 | - | 0 | 0 | - | -
CN1CC[C@]23c4c5ccc(O)c4O[C@H]2[C@@H](O)C=C[C@H]3[C@H]1C5 | 0 | - | 0 | - | -
Cc1nc2ccccn2c1C(=O)N=Nc1c(O)n(CCC(C)C)c2ccccc12 | 0 | 0 | 0 | 0 | 0
Clc1ccc(C(Cn2ccnc2)OCc2csc3c(Cl)cccc23)c(Cl)c1 (stereo unspecified) | 22µM | - | - | ? | 0
CCN(CCNc1ccc([N+](=O)[O-])c2cccnc12)S(=O)(=O)c1ccccc1 | 0 | 0 | 0 | 0 | 0
C=C1C=C(C(F)F)n2ncc(C(=O)NCc3ccccc3F)c2N1 | - | - | - | 0 | 0
COc1ccc(CN2Cc3cnnn3-c3ccccc3C2C#N)cc1 (stereo unspecified) | ? | - | - | ? | 11µM
COc1ccc2c3c1O[C@H]1[C@H](O)CC[C@H]4[C@@H](C2)N(C)CC[C@@]341 | 0 | - | 0 | - | -
C[C@@]12OC(=O)[C@]1([C@@H](O)[C@@H]1C=CCCC1)NC(=O)[C@H]2CCCl | 0.019µM | - | - | - | -
Oc1cccc(Nc2ncnc3sc4c(c23)CCCC4)c1 | 0 | 0 | 0 | ? | 0
COc1cccc(C(c2nnnn2-c2ccc3c(c2)OCCO3)N2CCC(n3c(=O)[nH]c4ccccc43)CC2)c1OC (stereo unspecified) | 16µM | - | 0 | ? | 13µM
O=C(CF)N(O)c1ccc(C=Cc2ccccc2)cc1 | ? | - | ? | 7.1µM | 0
O=C(NCCSc1c(-c2ccccc2)[nH]c2ccccc12)c1ccc(S(=O)(=O)N2CCOCC2)cc1 | 0 | 0 | ? | ? | 0
SMILES | ATXN2 expr inh | Apoferritin bind | S2 tox | TGFb SMAD3 inh | HepG2 viability
O=C(O)CNC1c2ccccc2CSc2ccccc21 (stereo unspecified) | 0 | - | 0 | 0 | 0
O=C(CCC1N=C2c3ccccc3N=C(SCc3cccc(Cl)c3)N2C1=O)N1CCN(c2ccccc2)CC1 (stereo unspecified) | 0 | 0 | ? | 10µM | 0
COC(=O)C1=C(c2ccc(F)cc2OCc2ccccc2)C[C@@H]2CC[C@H]1N2C(=O)NC1CCN(Cc2ccccc2)CC1 | ? | - | 14µM | ? | 0
O=C1C=C(N2CC2)c2ccccc2C1=O | - | - | ? | 16µM | 0
Cc1ccccc1-n1c(O)c(/C=C2/C(c3ccccc3)=Nc3ccccc32)c(=O)[nH]c1=O | 0 | 0 | 0 | 25µM | 0
N#CC1c2ccccc2-n2nncc2CN1Cc1cc(Cl)cc(Cl)c1 (stereo unspecified) | 4.5µM | - | 3.5µM | ? | 10µM
Cc1cc2c(C(C)C)c(O)c(O)c(C=O)c2c(O)c1-c1c(C)cc2c(C(C)C)c(O)c(O)c(C=O)c2c1O | ? | ? | 25µM | 1.1µM | 1.4µM
